# Screening results from PubChem BioAssay.
# GALC G270D up – galactocerebrosidase G270D activity enhancement, cell-based. 145M-Twi-hGALC-G270D cells (Twitcher mouse brain line with human GALC G270D), HMU-beta-Gal fluorescence, 48 h. Potency, µM (doses to about 57.5 µM), actives largely listed as activators. 45,000 compounds, 0.1% hits. AID 1159614; further: potency means the concentration at half of the fitted maximal effect; 0% is about no effect; nearly all actives have a fitted effect of over 65% in size
#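 Brain-derived Twitcher mouse 145M-Twi cells stably expressing human GALC-G270D or wild-type GALC, treated live, then residual GALC activity read by fluorescence of HMU-b-Gal substrate (0.1 mM final) in citrate-phosphate buffer pH 5.2 with sodium taurocholate. Signal increase indicates enhancement.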
# GALK inh – inhibits human galactokinase; P51570; recombinant GALK, Kinase-Glo ATP luminescence, 1 h; 44,000 tested, under 10 active; Potency, µM (top dose mostly 57.5 µM), without a hit: top-dose activity, negative = inhibition, hits mostly inhibitors;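 further: plate controls were full GALK reaction for no effect and reaction lacking GALK for full effect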
#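 5 nM GALK; 35 uM ATP; 100 uM D-galactose; 20 mM HEPES pH 8.0, 5 mM MgCl2, 60 mM NaCl, 1 mM DTT, 0.01% BSA; 1 h RT; Kinase-Glo Plus luminescence.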
# B2AR arrestin ag – agonists recruiting beta-arrestin to human beta2-adrenergic receptor. Potency, µM (doses to about 46.1 µM), usual class: activators. HTLA Tango cells, beta-arrestin recruitment, luciferase luminescence, 18 h. 44,000 tested, under 10 active;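 further: potency means the concentration at half of the fitted maximal effect; 0% = DMSO and full agonism = EC100 isoproterenol or metaproterenol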
#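 Tango cell line, 1% FBS DMEM; cpd titration up to 46 microM; 18 hr, 37 degrees C, 5% CO2. Luciferin/ATP substrate mix added, 15 min RT, luminescence. %Activity, CRC fitting, curve-class categorization.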
# DRV1 agonist – GPR32 (DRV1) agonism, beta-arrestin recruitment. O75388. CHO-K1 GPR32 beta-arrestin PathHunter luminescence, 90 min; zero percent set by DMSO-only wells. activation, % at 76.9 µM. 48,000 compounds, 2.5% hits;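 active means activation of at least 60% and not above a set upper limit, about 1 call in 100 departs from these limits; inconclusive means activation of 40% to 60%, or above that upper limit; inactive means activation under 40%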; further: 0% is about no effect
#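 Agonism was scored by beta-Gal fragment complementation (chemiluminescent read, 1 h detection at ambient temperature) reporting beta-arrestin binding to GPR32 in engineered CHO-K1 cells. Compound treatment lasted 90 min at 37 C, normalized to a DMSO basal control.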
# PTAP-TSG101 blk – TSG101-PTAP interaction inhibition, HIV-1 budding; Potency, µM (top dose mostly 115 µM), hits mostly inhibitors; 44,000 tested, under 10 active; Q99816; Fluorescence polarization, FITC-PTAP peptide/Tsg101, 20 min; AID 1347069; further: potency means the concentration at half of the fitted maximal effect; 0% is about no effect
# Target sequence (Q99816 whole entry, looked up): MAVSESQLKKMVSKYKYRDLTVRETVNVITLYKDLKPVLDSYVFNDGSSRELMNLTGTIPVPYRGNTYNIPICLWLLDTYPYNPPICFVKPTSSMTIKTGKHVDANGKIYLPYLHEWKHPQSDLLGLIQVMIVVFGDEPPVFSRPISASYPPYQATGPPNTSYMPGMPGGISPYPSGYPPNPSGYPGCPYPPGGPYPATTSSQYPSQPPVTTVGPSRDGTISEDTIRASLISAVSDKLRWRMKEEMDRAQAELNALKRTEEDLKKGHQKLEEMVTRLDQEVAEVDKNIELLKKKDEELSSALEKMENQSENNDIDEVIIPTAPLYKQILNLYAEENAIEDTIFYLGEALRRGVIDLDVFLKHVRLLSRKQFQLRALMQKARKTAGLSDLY
#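 Fluorescence polarization: Tsg101 binding domain (10 uM final) in 10 mM HEPES pH 7.5, 0.15 M NaCl, 0.01% Tween 20, 3 mM EDTA, 0.1 mM TCEP; compounds pinned; FITC-PTAP peptide 50 nM final; 20 min, r.t.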
# Starred values were filed as active, the others as inactive; i = inactive; ? = inconclusive; nt = no result given; ! = not confirmed by another sample. Rows were chosen to be rich in hits. Some 2.6% of all compounds tested hit in one or more screens of this group. Unless noted, the call rests on the fitted dose curve; in most records, active means well fitted curve in the direction sought with a large enough effect; inconclusive means small, poorly fitted or top-dose-only effect, or another doubt; inactive means no such curve, though single readings can be large; an effect the other way counts as inactive or inconclusive.
SMILES,GALC G270D up,GALK inh,B2AR arrestin ag,DRV1 agonist,PTAP-TSG101 blk
Cc1[nH]c(=O)[nH]c(=O)c1S(=O)(=O)N1CCN(c2cccc(Cl)c2)CC1,i,0.8%,i,9.3,i
CCN(CCCNC(=O)c1cc2cc3ccc(OC)cc3nc2s1)c1ccccc1,i,-5.0%,i,95.8*,i
Cc1ccc2c(c1)N(C(=O)N1CCC(C(=O)NCCc3ccc(Cl)cc3)CC1)CC(C)O2 (stereo unspecified),i,1.4%,i,-7.6,i
O=C(O)[C@H](O)c1ccccc1,i,nt,nt,1.0,nt
COc1cc2oc(=O)c(CC(=O)NCCc3ccccc3F)c(C)c2cc1OC,nt,-9.9%,i,77.0*,i
COc1ccc(S(=O)(=O)NCc2cccn2Cc2cccc(C)c2)cc1OC,i,-2.5%,i,24.5,i
Cc1ccc(SCc2nc(-c3ccc(C(=O)NCc4ccccc4Cl)cc3)oc2C)cc1,i,2.6%,i,-15.3,i
COc1ccc(CCNC(=O)c2ccc3[nH]c(C)c(C)c3c2)cc1OC,i,-2.1%,i,113.4*,i
CCc1cccc(NC(=O)Cn2c(=O)n3nc(-c4cccc(F)c4)nc3c3ccccc32)c1,i,-2.5%,i,-10.1,i
CCCCNc1c(C(=O)OCC)c(C)nc2c1cnn2CC,i,nt,nt,75.5*!,nt
CCc1ccc(CNC(=O)CN(c2ccc(C)cc2)S(=O)(=O)N(C)C)cc1,i,-1.4%,i,87.2*,i
CCc1ccccc1NC(=O)c1c(NC(=O)c2ccccc2)sc2c1CCCC2,i,1.0%,i,-0.4,i
CCNC(=O)[C@@H]1CCCN1C(=O)[C@H](CCCN=C(N)N)NC(=O)[C@H](CC(C)C)NC(=O)CNC(=O)[C@H](Cc1ccc(O)cc1)NC(=O)[C@H](CO)NC(=O)[C@H](Cc1c[nH]c2ccccc12)NC(=O)[C@H](Cc1cnc[nH]1)NC(=O)[C@@H]1CCC(=O)N1,i,nt,nt,2.0,nt
CCN1CCOC(=O)C1CC(=O)Nc1ccc(Br)cc1 (stereo unspecified),i,27.9%,i,74.4*,i
Cc1ccc2c(=O)cc(C(=O)Nc3ccc(S(=O)(=O)Nc4ncccn4)cc3)oc2c1C,i,8.8%,i,66.6*,i
COc1cc(Nc2nc(SCC(=O)c3ccc(Cl)c(Cl)c3)nc3ccccc23)cc(OC)c1,i,-5.2%,i,-25.5,i
Cc1nc(-c2ccc(S(=O)(=O)Nc3ccc(C)c(N(C)C)c3)cc2)co1,i,1.8%,i,43.7,i
Oc1ccc(Cl)cc1Cc1cc(Cl)ccc1O,i,nt,nt,69.0*,nt
COc1cccc(Cn2c(-c3nonc3NC(C)=O)nc3ccccc32)c1,i,-0.2%,i,-23.9,i
Cc1nn(C(=O)c2ccccc2)c(C)c1Sc1ccc(Cl)cc1,i,-1.2%,i,106.5*,i
COc1ccc(CNC(=O)c2nn(-c3ccccc3C)nc2CO)cc1,i,2.7%,i,-5.7,i
O=C(O)c1ccc(OCCN2CCCCC2)cc1,i,nt,nt,4.3,nt
Cc1cc(OCC(=O)N2CCC(c3nc4ccccc4s3)CC2)ccc1Cl,i,0.0%,i,78.0*,i
COc1ccc(CNC(=O)Cn2c(=O)oc3cc(S(=O)(=O)N4CCC(C)CC4)ccc32)cc1,i,-2.0%,i,4.4,i
CCOc1cc(CNC(=O)Cn2c(-c3cccs3)cc3cc(F)ccc32)ccc1OC,i,0.2%,i,-7.8,i
SMILES,GALC G270D up,GALK inh,B2AR arrestin ag,DRV1 agonist,PTAP-TSG101 blk
CCN(CC)c1ccc(C(=C2C=CC(=[N+](CC)CC)C=C2)c2cc(S(=O)(=O)O)ccc2S(=O)(=O)[O-])cc1,i,nt,nt,-77.8,nt
O=c1[nH]c(=O)n([C@H]2O[C@H](CO)[C@@H](O)[C@@H]2O)cc1/C=C\Br,i,nt,nt,-5.0,nt
Cc1c(NC(=O)c2ccc(OC(C)C)cc2)cccc1-c1nc2ncccc2o1,i,2.1%,i,88.9*,i
CCCOc1cccc(C(=O)Nc2ccc(-c3nc4ccccc4o3)cc2)c1,i,0.0%,i,107.7*,i
O=C(CSc1nc(Nc2ccccc2)c2ccccc2n1)c1ccc(Cl)cc1,i,-0.9%,i,108.1*,i
Cc1cc(C)cc(NS(=O)(=O)c2ccc3[nH]cc(C(=O)NCc4ccco4)c(=O)c3c2)c1,i,7.0%,i,98.7*,i
Cc1cc(C)c(NC(=O)Nc2ccc3snnc3c2)c(C)c1,i,-0.5%,i,62.8*,i
CN1[C@@H]2CC[C@H]1CC(NC(=O)n1c(=O)[nH]c3ccccc31)C2 (stereo partly specified),i,nt,nt,-6.5,nt
COc1ccc(NC(=O)c2c(C)oc3ccc(O)c(CN4CCCC(C)C4)c23)cc1 (stereo unspecified),nt,4.9%,i,61.2*,i
Cc1ccc(CN2C(=O)C(=O)c3cc(Br)cc(C)c32)cc1,i,-13.9%,i,-52.6,i
Cc1c(C)c2c(c(C)c1OC(=O)CCC(=O)OCCO)CC[C@@](C)(CCC[C@H](C)CCC[C@H](C)CCCC(C)C)O2,i,nt,nt,0.0,nt
COc1ccc(NC(=O)c2c(NCc3sccc3C)sc3c2CCCCC3)c(OC)c1,i,-1.2%,i,-1.9,i
Cc1ccc(C(C)OC(=O)C2(C)CCC(C(=O)O)C2(C)C)cc1 (stereo unspecified),i,nt,nt,-2.2,nt
CCOc1cc(OCC)cc(C(=O)Nc2cccc(-c3nc4ccccc4[nH]3)c2)c1,i,-0.5%,i,-18.3,i
CCN(CC)S(=O)(=O)c1nnc(NC(=O)c2ccc(C)cc2)s1,i,1.5%,i,31.8,i
CN(C/C=C/c1ccccc1)Cc1cccc2ccccc12,i,nt,nt,117.5*,nt
Cc1ccc(C)c(Cn2c3ccccc3c3cnn(CC(=O)NC4CCC(C)CC4)c(=O)c32)c1 (stereo unspecified),i,1.1%,i,-2.8,i
COc1cccc(CNC(=O)CN(c2ccc(C(C)C)cc2)S(=O)(=O)c2c(C)n[nH]c2C)c1,i,6.1%,i,70.8*,i
Cc1ccccc1NC(=O)c1c(NC(=O)c2ccncc2)sc2c1CCC(C(C)(C)C)C2 (stereo unspecified),i,1.5%,i,72.5*,i
OCCN(CCO)c1nc(N2CCCCC2)c2nc(N(CCO)CCO)nc(N3CCCCC3)c2n1,i,nt,nt,108.1*!,nt
CCOC(=O)N1CCc2c(sc(NCc3sccc3C)c2C(=O)Nc2ccc(OC)cc2OC)C1,i,-3.2%,i,117.1*,i
